Calls of active or inactive are those of the source. Unless noted, no rule for the calls is given here.
How the values were obtained:
[1] = compounds binding Alexa647 anti-His antibody – biochemical, small-molecule microarray, 635 nm fluorescence, artefact control for SMM control protein annotation, primary screen (AID 1128); conditions: higher = more signal;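 also: score merges feature fluorescence with signal-to-noise for each printed compound spot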
[2] = system: Human papillomavirus type 1a E7 protein (residues 1-88); assay: HPV1a E7 small-molecule binders, primary screen, biochemical, small-molecule microarray, residues 1-88, 635 nm (AID 1129); conditions: small-molecule microarray binding, fluorescence 635 nm; higher = more signal
[3] = biological target: Focal adhesion kinase 1 (Homo sapiens) (UniProt Q05397); assay: PTK2 protein binding on printed compound slides – biochemical, small-molecule microarray, 635/667 nm fluorescence, BSA, DTT, primary screen (AID 1130); conditions: 635 nm fluorescence, higher = more signal;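 also: composite of spot emission at 667 nm and signal to noise over triplicate slides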
Sequence of Focal adhesion kinase 1 (Homo sapiens) (Q05397 whole entry, looked up): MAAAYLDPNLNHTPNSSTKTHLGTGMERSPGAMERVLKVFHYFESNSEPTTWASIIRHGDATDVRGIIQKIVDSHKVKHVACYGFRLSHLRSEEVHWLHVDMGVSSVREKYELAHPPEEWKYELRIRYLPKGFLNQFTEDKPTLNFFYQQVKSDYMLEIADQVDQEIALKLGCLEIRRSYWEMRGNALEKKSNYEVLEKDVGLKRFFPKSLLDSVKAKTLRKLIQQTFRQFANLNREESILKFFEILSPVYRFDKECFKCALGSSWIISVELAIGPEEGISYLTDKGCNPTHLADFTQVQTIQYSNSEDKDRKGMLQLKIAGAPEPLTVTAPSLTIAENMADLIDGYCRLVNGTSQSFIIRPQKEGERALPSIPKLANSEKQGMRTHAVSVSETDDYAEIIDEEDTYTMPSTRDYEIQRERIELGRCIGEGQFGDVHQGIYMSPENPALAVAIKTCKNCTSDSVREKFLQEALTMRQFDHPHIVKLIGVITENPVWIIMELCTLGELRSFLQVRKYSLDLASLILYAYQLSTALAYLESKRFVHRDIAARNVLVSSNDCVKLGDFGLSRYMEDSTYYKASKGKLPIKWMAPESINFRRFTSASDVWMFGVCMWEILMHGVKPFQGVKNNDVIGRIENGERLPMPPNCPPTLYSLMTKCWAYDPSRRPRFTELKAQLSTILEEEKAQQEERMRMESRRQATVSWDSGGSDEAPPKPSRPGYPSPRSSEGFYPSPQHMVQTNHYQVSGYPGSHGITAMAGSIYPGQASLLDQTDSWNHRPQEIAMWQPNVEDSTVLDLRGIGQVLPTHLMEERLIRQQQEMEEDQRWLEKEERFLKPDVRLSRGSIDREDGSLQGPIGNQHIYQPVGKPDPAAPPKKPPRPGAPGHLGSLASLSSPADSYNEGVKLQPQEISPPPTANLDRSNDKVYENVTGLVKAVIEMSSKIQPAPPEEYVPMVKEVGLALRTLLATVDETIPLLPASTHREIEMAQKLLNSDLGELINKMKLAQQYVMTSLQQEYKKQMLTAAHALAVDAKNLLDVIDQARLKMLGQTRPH

[4] = system: Fibrinogen (Alexa647-labelled); assay: Alexa647-fibrinogen binding to printed small molecules – biochemical, small-molecule microarray, 635/667 nm fluorescence, artefact control for SMM control-protein annotation, profiling panel (AID 1131); conditions: fibrinogen-A647 binding fluorescence, higher = more signal;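 also: z-score merges 667 nm fluorescence with per-spot signal-to-noise over triplicate slides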
[5] = biological target: Follistatin (Homo sapiens) (UniProt P19883); assay: FST protein binding to printed compounds – biochemical, small-molecule microarray, 635/667 nm fluorescence, primary screen (AID 1132); conditions: 635 nm fluorescence, higher = more signal
Sequence of Follistatin (Homo sapiens) (P19883 whole entry, looked up): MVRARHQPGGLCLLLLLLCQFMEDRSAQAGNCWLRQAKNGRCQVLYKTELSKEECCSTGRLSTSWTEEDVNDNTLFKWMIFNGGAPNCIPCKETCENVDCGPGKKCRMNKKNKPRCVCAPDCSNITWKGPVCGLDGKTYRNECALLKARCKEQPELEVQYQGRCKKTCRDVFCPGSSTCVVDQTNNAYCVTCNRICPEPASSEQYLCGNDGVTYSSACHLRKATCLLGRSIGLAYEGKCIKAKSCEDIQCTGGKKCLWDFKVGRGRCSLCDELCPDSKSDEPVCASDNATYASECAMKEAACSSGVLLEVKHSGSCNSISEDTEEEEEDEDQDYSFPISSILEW

[6] = biological target: Fibroblast growth factor 2 (Homo sapiens) (UniProt P09038); assay: basic fibroblast growth factor binding to printed compounds – biochemical, small-molecule microarray, 635/667 nm fluorescence, primary screen (AID 1133); conditions: FGF2, fluorescence 635/667, higher = more signal
Sequence of Fibroblast growth factor 2 (Homo sapiens) (P09038 whole entry, looked up): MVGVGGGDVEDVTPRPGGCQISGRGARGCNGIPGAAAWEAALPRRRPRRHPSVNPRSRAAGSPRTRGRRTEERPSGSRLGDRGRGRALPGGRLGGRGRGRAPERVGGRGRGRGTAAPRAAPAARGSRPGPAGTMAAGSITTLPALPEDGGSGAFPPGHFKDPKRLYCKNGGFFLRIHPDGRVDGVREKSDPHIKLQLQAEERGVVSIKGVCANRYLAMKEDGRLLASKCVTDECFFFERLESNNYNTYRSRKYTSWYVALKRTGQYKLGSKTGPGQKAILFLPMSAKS

[7] = JC-1 mitochondrial potential readout, lung cancer cells – cell-based, A549, JC-1 fluorescence, basal, 24 h, 100 nL, profiling panel (AID 1138); conditions: higher = more signal;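 also: A549 lung adenocarcinoma cells under basal conditions with no added stimulus; test concentration not given here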
Lefty1 = Lefty1 protein binding to printed compounds – biochemical, small-molecule microarray, 635/667 nm fluorescence, primary screen (AID 1139); conditions: fluorescence 635/667, higher = more signal
[8] = system: wheat germ agglutinin (Triticum aestivum), Alexa647-labelled; assay: Alexa647-WGA lectin binding to printed small molecules – biochemical, small-molecule microarray, 635/667 nm fluorescence, artefact control for SMM control-protein annotation, profiling panel (AID 1140); conditions: WGA-A647 binding, 635 nm fluorescence, higher = more signal;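 also: score merges 667 nm feature emission with signal to noise over triplicate slides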
[9] = biological target: Luciferin 4-monooxygenase (Photinus pyralis) (UniProt P08659); assay: inhibition of purified Photinus pyralis luciferase – biochemical, luminescence, purified enzyme, 2006 set, primary screen (AID 1141); conditions: purified firefly luciferase, SteadyGlo luminescence, 30 min; higher = more signal, called active from +8 up or from −8 down;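 also: cell-free assay with purified firefly luciferase at 100 ng per well in PBS; test concentration not given here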
Sequence of Luciferin 4-monooxygenase (Photinus pyralis) (P08659 whole entry, looked up): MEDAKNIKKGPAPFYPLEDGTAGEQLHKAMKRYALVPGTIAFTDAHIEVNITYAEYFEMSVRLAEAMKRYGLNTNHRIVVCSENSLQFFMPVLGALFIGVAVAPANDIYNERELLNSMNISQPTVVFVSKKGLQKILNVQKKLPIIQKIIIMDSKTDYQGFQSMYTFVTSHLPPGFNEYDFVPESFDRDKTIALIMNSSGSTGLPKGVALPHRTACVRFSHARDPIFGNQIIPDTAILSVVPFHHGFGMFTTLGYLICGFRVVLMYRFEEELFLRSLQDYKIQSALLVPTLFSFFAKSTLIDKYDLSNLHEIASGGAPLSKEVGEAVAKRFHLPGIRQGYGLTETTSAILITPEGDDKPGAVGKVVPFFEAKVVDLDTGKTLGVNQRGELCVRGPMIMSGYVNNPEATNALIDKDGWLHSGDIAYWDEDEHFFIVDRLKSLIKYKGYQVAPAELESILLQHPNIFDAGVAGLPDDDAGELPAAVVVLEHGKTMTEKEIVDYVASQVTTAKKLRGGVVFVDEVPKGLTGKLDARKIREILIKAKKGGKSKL

[10] = system: Wnt5a (protein binding on small-molecule microarray); assay: small molecules binding Wnt5a protein – biophysical, small-molecule microarray, 635/667 nm fluorescence, primary screen (AID 1142); conditions: 635 nm fluorescence, higher = more signal;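 also: fluorescence read at 667 nm with signal to noise per printed feature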
[11] = ATP-based viability of Huh7 replicon cells – cell-based, CellTiter-Glo luminescence, basal, 48 h, cytotoxicity control for HCV replication inhibitor project, primary screen (AID 1143); conditions: higher = more signal, called active from +8 up or from −8 down;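 also: Huh7 hepatoma cells carrying a hepatitis C replication reporter with no stimulus; test concentration not given here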
[12] = Pseudomonas biofilm growth suppression – PAO1 strain, BacTiter-Glo luminescence, LB-PBS, primary screen (AID 1144); conditions: P. aeruginosa PAO1 biofilm, 12 h, higher = more signal
[13] = basal CRE-LacZ reporter activity in PC12 – cell-based, unstimulated, primary screen (AID 1145); conditions: no forskolin, luminescence, 4.5 h, higher = more signal, called active from +8 up or from −8 down
[14] = forskolin-driven CRE-LacZ activity in PC12 – cell-based, CRE-LacZ reporter, forskolin-stimulated, primary screen (AID 1146); conditions: luminescence, 4.5 h, higher = more signal, called active from +8 up or from −8 down;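 also: PC12 cells with 6xCRE LacZ reporter stimulated by forskolin 10 µM; beta-galactosidase reporter signal reflecting CREB driven transcription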
[15] = biological target: Streptavidin (Streptomyces avidinii) (UniProt P22629); assay: compounds binding control protein streptavidin – biophysical, small-molecule microarray, 635/667 nm fluorescence, artefact control for SMM compound annotation, primary screen (AID 1147); conditions: higher = more signal;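 also: signal reflects streptavidin binding to arrayed compounds as a control protein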
Sequence of Streptavidin (Streptomyces avidinii) (P22629 whole entry, looked up): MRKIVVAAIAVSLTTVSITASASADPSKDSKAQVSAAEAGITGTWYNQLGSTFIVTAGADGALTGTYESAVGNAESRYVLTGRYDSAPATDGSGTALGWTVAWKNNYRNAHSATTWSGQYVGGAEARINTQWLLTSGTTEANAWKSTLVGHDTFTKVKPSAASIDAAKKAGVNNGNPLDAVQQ

[16] = probe aInhba binding on compound microarray – biochemical, small-molecule microarray, 635/667 nm fluorescence, primary screen (AID 1148); conditions: higher = more signal;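 also: score merges 667nm spot fluorescence with signal-to-noise for antibody binding to printed compounds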
Torsin-1A (Homo sapiens) [17] = biological target: Torsin-1A (Homo sapiens) (UniProt O14656); assay: TOR1A wild-type binding on microarray – cell lysate, small-molecule microarray, lysate, 635/667 nm, primary screen (AID 1149); conditions: COS7 hTOR1A-WT lysate, 635 nm fluorescence, higher = more signal
Sequence of Torsin-1A (Homo sapiens) (O14656 whole entry, looked up): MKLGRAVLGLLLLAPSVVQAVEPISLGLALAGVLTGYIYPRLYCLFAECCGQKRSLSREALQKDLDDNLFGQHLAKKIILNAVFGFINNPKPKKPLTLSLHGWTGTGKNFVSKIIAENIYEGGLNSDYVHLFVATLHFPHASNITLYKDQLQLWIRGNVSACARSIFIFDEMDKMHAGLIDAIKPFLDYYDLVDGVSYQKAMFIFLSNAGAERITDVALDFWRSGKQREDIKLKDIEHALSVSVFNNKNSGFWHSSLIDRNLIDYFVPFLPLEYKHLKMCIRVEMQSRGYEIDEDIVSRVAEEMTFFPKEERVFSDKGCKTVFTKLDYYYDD

Torsin-1A (Homo sapiens) [18] = biological target: Torsin-1A (Homo sapiens) (UniProt O14656); assay: torsin A mutant lysate binding on microarrays – cell lysate, small-molecule microarray, COS7 lysate, 635/667 nm fluorescence, primary screen (AID 1150); conditions: COS7 hTOR1A mutant lysate, 635 nm fluorescence, higher = more signal;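 also: score pools 667 nm emission and signal to noise measuring lysate protein binding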
[19] = system: Sonic hedgehog protein (Shh); assay: Sonic hedgehog microarray binding compounds – biochemical, small-molecule microarray, 635/667 nm fluorescence, primary screen (AID 1151); conditions: 635 nm fluorescence, higher = more signal;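 also: Shh protein binding to compounds spotted on small-molecule microarray slides; score combines spot fluorescence intensity with signal-to-noise across triplicate slides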

Structure (SMILES) | composite z-score [1] | composite z-score [2] | composite z-score [3] | composite z-score [4] | composite z-score [5] | composite z-score [6] | z-score [7] | composite z-score (Lefty1) | composite z-score [8] | z-score [9] | composite z-score [10] | z-score [11] | z-score [12] | z-score [13] | z-score [14] | composite z-score [15] | composite z-score [16] | composite z-score (Torsin-1A (Homo sapiens) [17]) | composite z-score (Torsin-1A (Homo sapiens) [18]) | composite z-score [19]
CC(C)c1ccc(NN2C(C(O)C(c3ccccc3)c3ccccc3)C=CC3C(=O)N(c4ccccc4)C(=O)C32)cc1 (stereo not given) | 0.49 | 1.2 | 0.496 | 0.975 | 1.13 | 0.388 | -1.24 | 0.343 | 0.919 | -0.78 (inactive) | 0.359 | -0.29 (inactive) | -0.281 (inactive) | -0.322 (inactive) | 1.3 (inactive) | 1.3 | 0.246 | 0.792 | 0.936 | -0.0266
NCCCCCNC(=O)[C@@H]1C[C@@H]2C(=O)NCC(=O)N2[C@@H]1c1ccc(O)cc1 | 2.18 | 1.19 | 0.0992 | 0.948 | 1.51 | 1.79 | 1.41 | 1.76 | 0.891 | -1.11 (inactive) | 0.892 | 0.104 (inactive) | -0.735 (inactive) | 0.557 (inactive) | 0.467 (inactive) | 1.2 | -0.0963 | 1.06 | 0.682 | 2.06
COc1ccc(CCNC(=O)[C@@]2(C)c3ccccc3C(=O)N(Cc3cc(F)cc(C(F)(F)F)c3)[C@H]2c2ccc(CO)cc2)cc1 | 0.421 | 0.682 | 0.212 | 0.0066 | 0.179 | 0.132 | -0.233 | -0.953 | 0.606 | -0.947 (inactive) | 0.126 | -4.52 (inactive) | 1.3 (inactive) | 0.001 (inactive) | -1.28 (inactive) | -0.55 | -0.0791 | -0.621 | -0.0937 | -0.0895
C=CCNC(=O)[C@@H]1[C@H]2C(=O)O[C@H](c3ccccc3)[C@H](c3ccccc3)N2[C@H](c2ccccc2OCCO)[C@@]12C(=O)N(C(=O)OCCOC)c1ccc(C#CCNC(N)=O)cc12 | 1.56 | 1.14 | 0.322 | 0.887 | 0.864 | 0.658 | -0.206 | 0.857 | 0.916 | -0.63 (inactive) | 0.0308 | -0.952 (inactive) | -0.441 (inactive) | -0.199 (inactive) | 0.447 (inactive) | 0.225 | 0.115 | 0.186 | 0.697 | 1.53
COc1cc2c(cc1OC)CN(C(=O)[C@H]1[C@@H]3C(=O)O[C@@H](c4ccccc4)[C@@H](c4ccccc4)N3[C@@H](c3ccc(O)cc3)[C@]13C(=O)Nc1ccc(C#CCNC(N)=O)cc13)CC2 | -0.327 | -0.0403 | 0.0099 | -0.231 | 1.29 | 0.967 | -0.73 | 0.669 | 0.344 | 0.8 (inactive) | 0.438 | -0.431 (inactive) | -1.68 (inactive) | -1.01 (inactive) | -0.638 (inactive) | -0.283 | 0.0357 | 0.437 | 0.0805 | 0.74

Reference: PubChem BioAssay
